Akt phos inh – inhibitors of Akt phosphorylation; Neuro2A IGF-stimulated pAkt S473 HTRF, 20 min; active compounds read low; 360,000 compounds, 0.32% hits; activity change, % for hits at 50 µM; in the data active means activity change below about -80%; inconclusive means mostly about -51% to -80%
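Neuro2A cells in DMEM with 0.5% FBS, overnight at 37 deg C, given compound at single 50 µM final, then IGF (6 nM final) for 20 min at 37 deg C. Lysed; phospho-Akt Ser473 by HTRF after 24 h, 665/615 ratio.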
PI4K2A block – PI4K2A (human) kinase inhibition | 420,000 compounds, 0.13% hits | activity change, negative = inhibition, % at 76.9 µM | purified PI4K2A, ADP-Glo luminescence, 1 h; active compounds read low | Q9BTU6; in the data active means activity change below about -50%; inconclusive means mostly about -30% to -49%
Target sequence (Q9BTU6 whole entry, looked up): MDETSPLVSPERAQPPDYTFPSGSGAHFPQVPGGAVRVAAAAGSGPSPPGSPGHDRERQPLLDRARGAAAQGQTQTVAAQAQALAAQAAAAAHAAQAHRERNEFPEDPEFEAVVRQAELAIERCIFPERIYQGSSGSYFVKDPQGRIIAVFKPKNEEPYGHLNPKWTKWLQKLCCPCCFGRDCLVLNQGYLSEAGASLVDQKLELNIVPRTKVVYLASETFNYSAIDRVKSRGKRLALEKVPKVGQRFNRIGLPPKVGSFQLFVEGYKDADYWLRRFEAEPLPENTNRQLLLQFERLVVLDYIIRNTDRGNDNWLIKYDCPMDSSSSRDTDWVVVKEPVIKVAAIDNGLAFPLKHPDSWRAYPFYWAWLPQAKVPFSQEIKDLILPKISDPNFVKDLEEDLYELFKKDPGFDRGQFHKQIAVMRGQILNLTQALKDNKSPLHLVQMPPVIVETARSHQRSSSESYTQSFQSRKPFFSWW
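PI4K2A activity was measured by ADP-Glo luminescence: enzyme (4 ug/mL stock) and phosphatidylinositol (1.2 mM stock) in Tris pH 7.5/MgCl2/EGTA/Triton X-100 buffer were reacted with ATP (300 microM stock) for one hour at ambient temperature.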
Six1-Eya2 inh – inhibitors of human Six1/Eya2 interaction | Q15475+O00167 | AlphaScreen GST-Six1/His-Eya2 binding, biochemical; active compounds read low | activity change, % (test concentration not listed) | 360,000 compounds, 0.56% hits
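GST-Six1 + His-Eya2 (5X stock: 250/500 nM); Tris pH 8.0, 300 mM NaCl, 0.05% BSA, 0.02% Tween 20; GSH donor/Ni acceptor beads; 1 h 37 °C dark; AlphaScreen readout.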
CtBP-E1A blk – blocks the CtBP interaction with E1A; AlphaScreen GST-E1A/His-CtBP binding, 1536-well; active compounds read low; activity change, % (no concentration beside the values); 340,000 compounds, 0.49% hits; AID 651724
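Steps: dispense buffer (Tris pH 8.0, NaCl 300 mM, TCEP 1 mM, BSA, Tween 20); add 5X protein mix (GST-E1A, His-CtBP, 125 nM each); pin 23 nL compound; 2 h at 37 °C, dark; add 5X beads (50 ug/mL); 1 h; read.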
PI5P4Ka inh – PI5P4K alpha (human) kinase inhibition; PI5P4Kalpha enzyme, ADP-Glo luminescence, 60 min; active compounds read low; max response, %; 330,000 compounds, 1.2% hits; active means max response of -50% or lower; inconclusive means between -30% and -50%; inactive means -30% or higher; further: value at the top dose of about 77 µM
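ADP-Glo luminescence end-point after a 60 min room-temperature kinase reaction. PI5P4Kalpha and substrate in HEPES pH 7.4 buffer with EGTA, 0.1% CHAPS and 5% DMSO; ATP at 5 microM final.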
Numbers stand for hits; ! = a repeat was not active. In the library only some 1.8% were active in any assay of this set; here they are far more common. Unless noted, no stated cut-off is given here; in the data, active means activity change below about -65%; inconclusive means mostly about -30% to -63%; inactive means weaker than that.

Results for CCOC(=O)c1sc(N2C(=O)C(O)=C(C(=O)c3ccc(C)o3)C2c2cccc([N+](=O)[O-])c2)nc1C (configuration not stated) ?
Akt phos inh: inactive; PI4K2A block: inactive; Six1-Eya2 inh: inactive; CtBP-E1A blk: inactive; PI5P4Ka inh: -51.2

How did COc1ccc(CCNC(=O)CSc2ccccc2)cc1OC do in these assays?
Akt phos inh: inactive; PI4K2A block: inactive; Six1-Eya2 inh: inactive; CtBP-E1A blk: inactive; PI5P4Ka inh: inactive

What do the screens show for `CCc1ccccc1NC(=O)C1C(c2ccccc2)C1(Cl)Cl` (configuration not stated)?
Akt phos inh: -106.6%; PI4K2A block: inactive; Six1-Eya2 inh: inactive; CtBP-E1A blk: inactive; PI5P4Ka inh: inactive

Results for Cc1cc(O)c2c(c1O)C(=O)[C@]13C(=C2O)C(=O)[C@@H]2[C@@H](O)[C@H]1[C@@H]1[C@H](O)[C@H]3C(=O)C3=C(O)c4c(O)cc(C)c(O)c4C(=O)[C@]312 ?
Akt phos inh: inactive; PI4K2A block: -64; Six1-Eya2 inh: inconclusive; CtBP-E1A blk: inactive; PI5P4Ka inh: -91

How did COCCn1c(SCC(=O)Nc2ccccc2OC)nc2c(oc3ccccc32)c1=O do in these assays?
Akt phos inh: inactive; PI4K2A block: inactive; Six1-Eya2 inh: inactive; CtBP-E1A blk: inactive; PI5P4Ka inh: inactive

What do the screens show for `O=C(O)COc1cccc(/C=C2/SC(=S)N(Cc3ccccc3)C2=O)c1`?
Akt phos inh: inactive; PI4K2A block: inactive; Six1-Eya2 inh: inactive; CtBP-E1A blk: inactive; PI5P4Ka inh: inactive

What do the screens show for `O=C(COC(=O)c1cc(S(=O)(=O)N2CCCC2)ccc1O)NCc1ccccc1`?
Akt phos inh: inactive; PI4K2A block: inactive; Six1-Eya2 inh: inactive; CtBP-E1A blk: inactive; PI5P4Ka inh: inactive

How did O=C(O)c1ccc(-c2ccc(/C=c3/sc4nc5ccccc5n4c3=O)o2)cc1Cl do in these assays?
Akt phos inh: inactive; PI4K2A block: inactive; Six1-Eya2 inh: inconclusive; CtBP-E1A blk: inactive; PI5P4Ka inh: -64

Results for CCOc1ccccc1NC(=O)CSc1nc(N)c(C#N)cc1C#N ?
Akt phos inh: -96%; PI4K2A block: inactive; Six1-Eya2 inh: inactive; CtBP-E1A blk: inactive; PI5P4Ka inh: inactive

How did CC1CC(C)CN(CC(=O)N2CCc3[nH]c4ccccc4c3C2)C1 (configuration not stated) do in these assays?
Akt phos inh: inactive; PI4K2A block: inactive; Six1-Eya2 inh: inactive; CtBP-E1A blk: inactive; PI5P4Ka inh: inactive

What do the screens show for `Oc1ccc(NCc2ccccc2OCc2ccc(Cl)cc2)cc1`?
PI4K2A block: -53

How did Cc1c(Cc2ccccc2)sc(NC(=O)c2ccco2)c1C(N)=O do in these assays?
Akt phos inh: inactive; PI4K2A block: inactive; Six1-Eya2 inh: inactive; CtBP-E1A blk: inactive

How did O=C(O)C1CCCCN1c1ccccc1[N+](=O)[O-] (configuration not stated) do in these assays?
Akt phos inh: inactive; PI4K2A block: inactive; Six1-Eya2 inh: inactive; CtBP-E1A blk: inactive; PI5P4Ka inh: inactive

Results for COc1ccc(/C=N/Nc2ncnc(Cl)c2N)cc1OC ?
Akt phos inh: inactive; PI4K2A block: inactive; Six1-Eya2 inh: inactive; CtBP-E1A blk: inactive; PI5P4Ka inh: inactive

Results for COc1ccc(OCC(=O)N(Cc2ccc(C)o2)C2CCS(=O)(=O)C2)cc1 (configuration not stated) ?
Akt phos inh: inactive; PI4K2A block: inactive; Six1-Eya2 inh: inactive; CtBP-E1A blk: inactive; PI5P4Ka inh: inactive

Results for Cc1nnc2sc(SCC(=O)Nc3cccc(Cl)c3)nn2c1=O ?
Akt phos inh: inactive; PI4K2A block: inactive; Six1-Eya2 inh: inconclusive; CtBP-E1A blk: -93; PI5P4Ka inh: inactive

Results for CCOC(=O)/C=C/C(=O)Nc1ccc(-c2nnc3n2CCCCC3)cc1 ?
Akt phos inh: inactive; PI4K2A block: inactive; Six1-Eya2 inh: inactive; CtBP-E1A blk: -66; PI5P4Ka inh: inactive

How did CC1(C)CC(=O)C2=C(C1)NC(=S)C(C#N)C21CCCCC1 (configuration not stated) do in these assays?
Akt phos inh: inactive; PI4K2A block: inactive; Six1-Eya2 inh: inactive; CtBP-E1A blk: inactive; PI5P4Ka inh: -62

Results for Cc1ccc(SCC(=O)OCC(=O)N(C)CC(=O)Nc2ccccc2Cl)cc1 ?
Akt phos inh: inactive; PI4K2A block: inactive; Six1-Eya2 inh: inactive; CtBP-E1A blk: inactive; PI5P4Ka inh: inactive

Results for O=C(CN1C(=O)S/C(=C\c2cc(Cl)c(O)c(Cl)c2)C1=O)Nc1ccccc1 ?
Akt phos inh: inactive; PI4K2A block: inactive; Six1-Eya2 inh: inactive; CtBP-E1A blk: inactive; PI5P4Ka inh: -86

What do the screens show for `O=S(=O)(Nc1cc(Sc2ncn[nH]2)c(O)c2ccccc12)c1ccccc1`?
Akt phos inh: inactive; PI4K2A block: -63.6; Six1-Eya2 inh: inactive; CtBP-E1A blk: inactive; PI5P4Ka inh: -90.0

Results for N#C/C(=C\c1ccc([N+](=O)[O-])o1)C(=O)Nc1ccc(F)cc1 ?
Akt phos inh: inactive; PI4K2A block: inactive; Six1-Eya2 inh: inactive; CtBP-E1A blk: inactive; PI5P4Ka inh: -84

Results for O=C(CSc1ncnc2sc3c(c12)CCCCC3)NCc1ccco1 ?
Akt phos inh: inactive; PI4K2A block: inactive; Six1-Eya2 inh: inactive; CtBP-E1A blk: inactive; PI5P4Ka inh: inactive

Results for C#CCNC(=O)C1=C[C@@H](c2ccccc2)C[C@@H](OCCCCO)O1 ?
Akt phos inh: inactive; PI4K2A block: inactive; Six1-Eya2 inh: inactive; CtBP-E1A blk: inactive; PI5P4Ka inh: inactive

What do the screens show for `CCN1CCN(Cc2ccc(NC(=O)c3cc(NC(=O)C(=O)c4c[nH]c5ccccc45)cc(OC)c3)cc2C(F)(F)F)CC1`?
Akt phos inh: inactive; PI4K2A block: inactive; Six1-Eya2 inh: inactive; CtBP-E1A blk: inactive; PI5P4Ka inh: -62.9!

Results for O=C(CSc1nnc(CNc2ccc(Cl)cc2)n1Cc1ccccc1)NCc1ccco1 ?
Akt phos inh: -108.6%; PI4K2A block: inactive; Six1-Eya2 inh: inactive; CtBP-E1A blk: inactive; PI5P4Ka inh: inactive

What do the screens show for `CC1=C(C(=O)OC(C)C)C(c2ccc(Br)s2)NC(=O)N1` (configuration not stated)?
Akt phos inh: inactive; PI4K2A block: inactive; Six1-Eya2 inh: inactive; CtBP-E1A blk: inactive

How did Cc1ccc(C(=O)N=c2sccn2C)cc1S(=O)(=O)N1CCOCC1 do in these assays?
Akt phos inh: inactive; PI4K2A block: inactive; Six1-Eya2 inh: inconclusive; CtBP-E1A blk: inconclusive; PI5P4Ka inh: inactive

What do the screens show for `Cc1cc(NC(=O)c2ccccc2)ncc1NC(=O)c1ccco1`?
Akt phos inh: inactive; PI4K2A block: inconclusive; Six1-Eya2 inh: inactive; CtBP-E1A blk: inactive; PI5P4Ka inh: inactive

What do the screens show for `COc1ccc(OCCn2cc(/C=N/NC(=O)c3ccncc3)c3ccccc32)cc1`?
Akt phos inh: inactive; PI4K2A block: inactive; Six1-Eya2 inh: inactive; CtBP-E1A blk: inactive; PI5P4Ka inh: inactive

How did CCNC(=O)NC(=O)COC(=O)c1ccccc1SCC(=O)NC(=O)NCC do in these assays?
Akt phos inh: inactive; PI4K2A block: inactive; Six1-Eya2 inh: inactive; CtBP-E1A blk: inactive; PI5P4Ka inh: -63

How did Cc1nnc(Sc2cc(NCCCO)c([N+](=O)[O-])c3nonc23)s1 do in these assays?
Akt phos inh: inactive; PI4K2A block: inconclusive; Six1-Eya2 inh: inconclusive; CtBP-E1A blk: inactive; PI5P4Ka inh: -78

What do the screens show for `CCC(=O)Nc1ccc2nc3c(=O)[nH]c(=S)[nH]c3nc2c1`?
Akt phos inh: inactive; PI4K2A block: inactive; Six1-Eya2 inh: inconclusive; CtBP-E1A blk: inconclusive; PI5P4Ka inh: -66

Bioassay records deposited in PubChem by National Center for Advancing Translational Sciences (NCATS).
